Compound activity: PubChem BioAssay, The Scripps Research Institute Molecular Screening Center
Fam108B inh: blocks mouse Fam108B hydrolase in RBBP9 counter-screen; actives 0.33% (n = 300,000); inhibition, % at 9.51 µM; AID 1947; recombinant Fam108B, FP-Rh probe fluorescence polarization;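 active = inhibition above the screen mean inhibition plus 3 SD, computed separately per campaign, cut at about 18% in these data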;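 also: inhibitors lower polarization as less probe binds the enzyme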
PAFAH1B2 inh: inhibitors of human PAFAH1B2 | P68402 | recombinant PAFAH1B2, FP-rhodamine activity probe, fluorescence polarization | inhibition, % at 3.39 µM | actives 1.2% (n = 340,000) | AID 492953;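 active = inhibition above the mean of all tested compounds plus 3 SD, cut at about 24% in these data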;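 also: 0% = enzyme with DMSO and 100% = wells lacking PAFAH1B2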
PAFAH2 inh: PAFAH2 (human) inhibition; AID 492956; recombinant PAFAH2, FP-rhodamine activity probe, fluorescence polarization; inhibition, % at 3.39 µM; actives 0.99% (n = 340,000);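 active = inhibition above the mean over all tested compounds plus 3 SD, cut at about 30% in these data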;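 also: inhibitors block probe labeling of enzyme so polarization drops; 0% = enzyme with DMSO and 100% = wells lacking PAFAH2 protein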
pPAFAH inh: pPAFAH (human) enzyme inhibition. Q13093. recombinant pPAFAH, FP-rhodamine probe fluorescence polarization. inhibition, % at 3.39 µM. actives 1.5% (n = 330,000);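 active = inhibition above the mean inhibition across the screen plus 3 SD, cut at about 25% in these data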;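 also: inhibitors block binding of the rhodamine activity-based probe so polarization drops; 0% = enzyme with DMSO and 100% = wells lacking pPAFAH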
Target sequence (Q13093 whole entry, looked up): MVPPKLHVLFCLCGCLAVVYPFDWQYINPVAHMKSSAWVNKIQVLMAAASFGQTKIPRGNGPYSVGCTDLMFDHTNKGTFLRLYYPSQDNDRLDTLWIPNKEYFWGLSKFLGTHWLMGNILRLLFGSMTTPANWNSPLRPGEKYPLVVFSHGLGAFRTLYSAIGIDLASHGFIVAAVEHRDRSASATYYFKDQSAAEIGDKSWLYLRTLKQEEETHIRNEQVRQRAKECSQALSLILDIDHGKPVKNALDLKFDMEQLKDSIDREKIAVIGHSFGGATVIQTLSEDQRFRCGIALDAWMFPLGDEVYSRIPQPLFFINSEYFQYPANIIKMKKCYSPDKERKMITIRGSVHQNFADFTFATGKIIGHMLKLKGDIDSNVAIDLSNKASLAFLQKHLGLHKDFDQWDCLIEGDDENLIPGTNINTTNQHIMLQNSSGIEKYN
PAFAH1B3 FP inh: inhibitors of human PAFAH1B3. inhibition, % at 3.39 µM. Q15102. actives 0.28% (n = 340,000). recombinant PAFAH1B3, FP-rhodamine probe, fluorescence polarization;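 active = inhibition above the screen-wide average of all tested compounds plus 3 SD, cut at about 25% in these data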;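 also: 0% = enzyme with DMSO only and 100% = wells lacking PAFAH1B3 protein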
Target sequence (Q15102 whole entry, looked up): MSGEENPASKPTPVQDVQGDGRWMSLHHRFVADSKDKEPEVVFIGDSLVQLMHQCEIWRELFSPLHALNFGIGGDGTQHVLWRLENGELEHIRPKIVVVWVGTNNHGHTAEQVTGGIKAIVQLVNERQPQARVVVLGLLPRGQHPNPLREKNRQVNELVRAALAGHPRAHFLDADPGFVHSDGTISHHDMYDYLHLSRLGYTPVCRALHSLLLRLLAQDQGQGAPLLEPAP
PME-1 inh: blocks human protein phosphatase methylesterase 1; Q9Y570; recombinant PME-1, FP-Rh probe fluorescence polarization; inhibition, % at 5.9 µM; actives 0.53% (n = 320,000); AID 2130;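 active = inhibition above the campaign mean of all compounds plus 3 SD, cut at about 26% in these data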;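 also: competitive labeling of PME-1 active site by serine hydrolase directed probe; 0% = PME-1 with DMSO and 100% = wells lacking PME-1 enzyme; inhibitors block probe labeling so polarization falls and inhibition rises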
Fam108b inh conf: confirmation of mouse Fam108b serine hydrolase inhibitors | shares compounds with Fam108B inh | recombinant Fam108b, FP-Rh probe fluorescence polarization | inhibition, % at 9.51 µM | actives 44% (n = 930) | AID 1978;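 active = inhibition above a limit from the primary screen, the mean over all compounds plus 3 SD, cut at about 19% in these data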;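 also: 0% = median of active Fam108b wells and 100% = catalytically dead S170A mutant; inhibitors free the probe so polarization falls as inhibition rises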
Fam108b ABPP HTS: mouse ABHD17B inhibition | shares compounds with Fam108B inh | recombinant Fam108b, gel-based ABPP, fluorophosphonate probe | inhibition, % at 20 µM | actives 44% (n = 260); in the data active = inhibition above about 40%
pPAFAH confirm: pPAFAH (human) inhibition, confirmed | shares compounds with pPAFAH inh | inhibition, % at 3.39 µM | recombinant pPAFAH, FP-Rh probe fluorescence polarization | actives 72% (n = 2,300) | AID 463230;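 active = mean inhibition of the triplicate above the hit cutoff set for the earlier primary screen, cut at about 25% in these data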;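 also: 0% = enzyme with DMSO and 100% = wells lacking pPAFAH enzyme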
* = called active by the depositor; . = no result given. In the library only some 2.9% were active in any assay of this set; here they are far more common.

SMILES	Fam108B inh	PAFAH1B2 inh	PAFAH2 inh	pPAFAH inh	PAFAH1B3 FP inh	PME-1 inh	Fam108b inh conf	pPAFAH confirm	others
O=S(=O)(c1cc(O)ccc1O)c1cccc2c(S(=O)(=O)c3cc(O)ccc3O)cccc12	36*	23	15	41*	22	14	32*	29*	Fam108b ABPP HTS=55*
CCOc1ccc(NC(=O)CN(C)C(=O)CC2CC3CCC2C3)cc1OCC (stereo unspecified)	1	-3	-6	0	0	-1	.	.
Cc1[nH]c(=O)[nH]c(=O)c1S(=O)(=O)Nc1ccc(F)cc1F	.	4	0	.	6	.	.	.
Oc1c(Br)cc(Br)c(/C=N/n2c(-c3ccccc3)n[nH]c2=S)c1Br	19*	9	31*	42*	1	38*	16	53*
COc1ccc(-c2n[nH]c(C)c2-c2cc(OC)ccc2O)cc1	2	5	-3	-4	10	-4	.	.
O=C1CCCC2=C1C(c1ccco1)Nc1ccc3ccccc3c12 (stereo unspecified)	18*	2	26	40*	3	-1	11	29*
CC1(C)CC(=O)C2=C(C1)c1c(ccc3ccccc13)NC2c1cc([N+](=O)[O-])cc([N+](=O)[O-])c1O (stereo unspecified)	26*	29*	35*	41*	20	-5	57*	79*	Fam108b ABPP HTS=50*
Oc1nc(Nc2cccc(Cl)c2)sc1/C=C1\C=Nc2ccccc21	34*	10	-4	37*	15	49*	33*	29*	Fam108b ABPP HTS=95*
CC(C)c1ccc(C2c3[nH]c4ccccc4c3C[C@H]3C(=O)N(c4ccccc4C(=O)N4CCC[C@H]4C(=O)O)C(=O)N23)cc1 (stereo partly specified)	1	3	5	17	2	-4	.	.
C/C(=N\OCc1nc2ccccc2c(=O)n1/N=C/c1cc(C)cc([N+](=O)[O-])c1O)c1ccccc1	24*	0	2	46*	4	-5	17	4
COc1cc(/C=C2/SC(=S)N(Cc3ccccc3)C2=O)ccc1OS(C)(=O)=O	0	0	-1	13	-6	-6	.	.
O=C(N/N=C/c1cc(Cl)c(O)c(Cl)c1)c1cc2c(ccc3ccccc32)o1	37*	36*	45*	61*	21	57*	52*	70*
Cc1ccc(S(=O)(=O)N2CCC(=O)N(CCOC(=O)Nc3ccc(C)c(C)c3)CC2)cc1	4	16	0	11	0	-4	.	.
CCCCCCCCCCCCCCCC[n+]1ccc(/C=N/O)cc1	41*	33*	27	50*	61*	56*	44*	40*
CCOC(=O)N/N=C(/C)c1ccc(N2C(=O)C3CCCCC3C2=O)cc1 (stereo unspecified)	1	6	5	-5	6	0	.	.
COc1ccc(NS(=O)(=O)c2ccc(N/N=C(\C)c3ccncc3)c([N+](=O)[O-])c2)cc1	23*	7	0	57*	17	28*	-3	55*
COc1ccc(NC(=O)C(CC(C)C)NC(=O)C2CCC(C)CC2)c(OC)c1 (stereo unspecified)	0	0	0	2	5	-2	.	.
C[C@H](CO)N1C[C@H](C)[C@@H](CN(C)S(C)(=O)=O)Oc2c(NC(=O)Nc3ccc(C(F)(F)F)cc3)cccc2C1=O	.	3	6	9	3	.	.	.
CCCCNc1c2c3c(cccc3n(C)c1=O)C(=O)c1ccccc1-2	45*	53*	75*	43*	63*	75*	49*	48*	Fam108b ABPP HTS=25
COc1cc(N=Nc2cccc(S(N)(=O)=O)c2)c2ccccc2c1N	34*	12	20	50*	18	30*	14	32*
CCCCOc1[nH]c2nc(-c3ccco3)n(Cc3ccco3)c(=N)c2c1C#N	20*	12	29	57*	-3	14	13	15
Cc1c(C(=O)OCC(=O)Nc2c(C)n(C)n(-c3ccccc3)c2=O)oc2ccccc12	1	4	-11	1	-1	-6	.	.
Cc1cccc(NS(=O)(=O)c2ccc(C)c(C(=O)NC3CCN(Cc4ccccc4)CC3)c2)c1	.	1	-5	.	14	.	.	.
COc1ccc2oc(C(=O)NCc3cc(OC)c(OC)cc3OC)c(C)c2c1	-3	5	5	9	-3	-1	.	.
C/C(=N\NC(=O)c1cc2ccccc2cc1O)c1cccs1	19*	6	9	52*	16	-6	-6	4
SMILES	Fam108B inh	PAFAH1B2 inh	PAFAH2 inh	pPAFAH inh	PAFAH1B3 FP inh	PME-1 inh	Fam108b inh conf	pPAFAH confirm	others
CCCn1nc([N+](=O)[O-])c(C(C#N)c2nc3ccccc3o2)c(Cl)c1=O (stereo unspecified)	29*	39*	46*	69*	28*	27*	14	58*
CCn1nc([N+](=O)[O-])c(C(C#N)c2nc3cc(C(F)(F)F)ccc3s2)c(Cl)c1=O (stereo unspecified)	43*	31*	42*	80*	15	56*	38*	70*	Fam108b ABPP HTS=65*
O=[N+]([O-])c1cc(Cl)cc(C=NNC(=S)Nc2cc(S(=O)(=O)N3CCOCC3)ccc2Cl)c1O	.	.	.	.	.	.	.	.	Fam108b ABPP HTS=0
O=C(Nc1ccc(S(=O)(=O)Nc2nccs2)cc1)c1ccc(=O)[nH]c1	18*	12	10	39*	30*	-19	10	5
O=C(Cn1cnc([N+](=O)[O-])c1)c1ccc(Cl)cc1	-2	7	-4	4	1	6	.	.
Cc1cccc(C)c1NC(=O)CSc1nnc(-c2ccco2)c(-c2ccco2)n1	26*	4	45*	58*	18	0	14	23
Cc1ccc(O)c(NC(=S)NC(=O)/C=C/c2ccccc2)c1	-2	-4	3	-2	2	-4	.	.
O=C(NCC1CCCCC1)c1cc(S(=O)(=O)N2CCOCC2)ccc1F	.	5	-6	8	7	-1	.	.
C[C@H](NC(CCc1ccccc1)C(=O)O)C(=O)N1CCC[C@H]1C(=O)O (stereo partly specified)	-1	.	.	-2	.	-5	.	.
CCOc1ccc2nc3cc(NCc4ccc(OC)cc4)ccc3c(N)c2c1	24*	5	12	38*	18	5	-8	11
Cn1c(=O)c(N)c2c3c(c(Br)ccc31)C(=O)c1ccccc1-2	29*	29*	40*	43*	38*	37*	26*	39*
COc1cc(OC)c(NC(=S)Nc2cccc(C(C)=O)c2)cc1Cl	16	-4	-7	1	-3	11	.	.
C/C=C/C(=O)OCC(=O)Nc1cc(OC)c([N+](=O)[O-])cc1C	2	-2	27	1	7	-1	.	.
